gsp agonist – qHTS for Agonist of gsp, the Etiologic Mutation Responsible for Fibrous Dysplasia/McCune-Albright Syndrome: qHTS. gsp mutant cells, cAMP HTRF, 30 min. Potency, µM (top dose mostly 76.9 µM), for the others: top-dose activation (cAMP increase), hits mostly activators. 0.13% of 340,000 active; active = well fitted activation curve with a large enough effect; inconclusive = small, poorly fitted or top-dose-only effect, or another doubt; inactive = no such curve, though single readings can be large or run the other way; cell line not stated here;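 note: phosphodiesterase inhibitor Ro 20-1724 added with compounds to block cAMP breakdown; potency is the fitted concentration of half-maximal effect; nearly all actives have a fitted effect of over 60% in size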
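Cells stably selected in G418 were plated at 2000/well, grown 16-24 hr, then given compounds in DMSO with the PDE inhibitor […] (300 uM solution added) for 30 min at 37C; cAMP was read by HTRF.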
TRPV1 PAM – HTS Assay for Compounds that Act as Potentiators of the Vanilloid Receptor 1. TRPV1-expressing cells, Fluo-8 calcium influx, capsaicin EC20 potentiation. potentiation, % at 8.33 µM. 0.02% of 320,000 active. AID 540277, 2011; in the data active = potentiation above about 80%; inconclusive = between about 30% and that limit; note: 0% is about no effect
Target sequence (Q8NER1 whole entry, looked up): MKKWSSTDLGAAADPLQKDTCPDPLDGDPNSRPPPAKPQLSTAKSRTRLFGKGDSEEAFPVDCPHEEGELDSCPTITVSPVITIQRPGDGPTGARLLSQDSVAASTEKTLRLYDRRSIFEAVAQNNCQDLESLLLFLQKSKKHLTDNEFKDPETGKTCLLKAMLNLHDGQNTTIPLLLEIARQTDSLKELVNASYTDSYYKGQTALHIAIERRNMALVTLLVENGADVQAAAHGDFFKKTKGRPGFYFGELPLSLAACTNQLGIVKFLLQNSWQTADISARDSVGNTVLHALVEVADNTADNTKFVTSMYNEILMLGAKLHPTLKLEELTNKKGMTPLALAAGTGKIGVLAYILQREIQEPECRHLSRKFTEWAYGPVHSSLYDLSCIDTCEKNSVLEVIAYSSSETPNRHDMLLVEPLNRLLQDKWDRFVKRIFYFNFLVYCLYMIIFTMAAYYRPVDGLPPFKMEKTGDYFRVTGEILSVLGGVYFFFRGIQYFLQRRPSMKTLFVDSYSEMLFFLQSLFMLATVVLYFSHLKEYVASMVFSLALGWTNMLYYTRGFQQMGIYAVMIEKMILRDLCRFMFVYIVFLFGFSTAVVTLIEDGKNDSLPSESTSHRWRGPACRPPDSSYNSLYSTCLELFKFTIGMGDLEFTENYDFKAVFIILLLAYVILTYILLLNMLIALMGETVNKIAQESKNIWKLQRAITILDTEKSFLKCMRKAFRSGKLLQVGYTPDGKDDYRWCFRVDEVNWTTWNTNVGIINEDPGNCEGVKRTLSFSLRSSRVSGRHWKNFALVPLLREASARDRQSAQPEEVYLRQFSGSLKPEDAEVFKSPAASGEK
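Cells expressing TRPV1 were dye-loaded with Fluo-8 and read kinetically: 10 s baseline, 3 min after compound (agonist portion), then 2 min after EC20 capsaicin (allosteric enhancer portion). Calcium-bound dye fluorescence at 480/520 nm.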
RXFP1 antagonist – qHTS Assay for Antagonists of the Relaxin Receptor RXFP1 | HEK293-RXFP1, relaxin-stimulated cAMP HTRF, 30 min; hits give low values | activity change, negative = inhibition, % at 57.5 µM | Relaxin receptor 1 (Homo sapiens), Q9HBX9 | 0.59% of 350,000 active;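 active = activity change of -60% or lower, but not beyond a set lower limit; inconclusive = change between -60% and -40%, or beyond the set limit; inactive = change above -40%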; note: % is set by controls: 0 for no effect and ±100 for the full control effect
TRPV1 ag – HTS Assay for Compounds that Act as Agonists of the Vanilloid Receptor 1; Transient receptor potential cation channel subfamily V member 1 (Homo sapiens), Q8NER1; activation, % at 8.33 µM; TRPV1-expressing cells, Fluo-8 calcium influx, agonist mode; AID 540275, 2011; 0.19% of 320,000 active; in the data active = activation above about 80%; inconclusive = between about 30% and that limit; note: 0% is about no effect
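TRPV1-expressing cells were cultured overnight at 35.5C and loaded with Fluo-8 calcium dye for 40 to 90 min at room temperature. After a 10 s baseline, compound was added and calcium influx was read kinetically for 3 min (ex 480/em 520 nm).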
gsp antag – qHTS for Antagonists of gsp, the Etiologic Mutation Responsible for Fibrous Dysplasia/McCune-Albright Syndrome: qHTS; gsp-mutant cells, cAMP HTRF, 30 min; Potency, µM (doses to about 76.9 µM), without a hit: top-dose activity change, negative = inhibition, hits mostly inhibitors; 0.4% of 340,000 active; AID 624288, 2012; calls by dose curve; cell line not stated here;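 note: intracellular cAMP measured with PDE inhibitor Ro 20-1724 present during compound exposure; potency is the fitted concentration of half-maximal effect; % is set by controls: 0 for no effect and ±100 for the full control effect; nearly all actives have a fitted effect of over 65% in size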
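HTRF cAMP read-out (cAMP-d2 plus anti-cAMP antibody-K in lysis buffer, 30 min RT). Before lysis, cells are exposed to compounds with […] for 30 min at 37C in DPBS containing Ca/Mg, BSA and Tween 20.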
RXFP1 ag – qHTS Assay for Agonists of the Relaxin Receptor RXFP1. Relaxin receptor 1 (Homo sapiens), Q9HBX9. HEK293T-RXFP1 cAMP TR-FRET, 30 min; response scale: percent of porcine relaxin response, buffer zero. Potency, µM (top dose mostly 57.5 µM), for inactives: top-dose activation, hits mostly activators. 0.3% of 370,000 active. AID 2676, 2010; active = well fitted activation curve with a large enough effect; inconclusive = small, poorly fitted or top-dose-only effect; note: potency is the fitted concentration of half-maximal effect; % is set by controls: 0 for no effect and ±100 for the full control effect; nearly all actives have a fitted effect of over 60% in size
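HEK293 cells stably expressing RXFP1, treated 30 min at 37C with compounds plus PDE4 inhibitor Ro 20174; cAMP measured by HTRF TR-FRET. Normalized to buffer and 29 nM porcine relaxin; EC50 by Hill fit.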
* marks the source's active call; other numbers are inactive results; ? = inconclusive; · = no result shown; [ ] = dose if it differs, or a comment. A selection: hits, their analogues and other compounds. The true share with any hit is near 1.1%.

SMILES | gsp agonist | TRPV1 PAM | RXFP1 antagonist | TRPV1 ag | gsp antag | RXFP1 ag
COc1cc(-c2cc(OC)c3c(C)oc(C)c3c(=O)c2)ccc1OC(=O)c1ccccc1C | · | · | -65* | · | · | -3%
O=C(Cn1cc(/C=C\[N+](=O)[O-])c2ccccc21)Nc1ccccc1 | -17% | 17 | -105* | -2 | 14% | 0%
O=C(Nc1ccc(Cc2ccc(NC(=O)N3CCOCC3)cc2)cc1)N1CCOCC1 | -4% | -2 | -15 | 1 | 8% | 0%
COc1ccc(CNCc2cn(-c3cccc(F)c3)nc2-c2ccc(C)o2)cc1 | -3% | -3 | -18 | 21 | -1% | 1%
C[C@H](NC(=O)c1nc[nH]c1C(=O)NCc1ccccc1)C(=O)OCc1ccccc1 | -41% | 8 | · | 10 | 11µM* | -1%
C=CCSc1nnc2c(n1)OC(c1c(C)[nH]n(-c3ccccc3)c1=O)Nc1ccccc1-2 (stereo not given) | 9% | 9 | 8 | 1 | 25µM* | -1%
CCCCNc1c2c3c(cccc3n(C)c1=O)C(=O)c1ccccc1-2 | -14% | 2 | 9 | ? | 5% | 5%
COc1ccc(CCNC(=S)NCc2ccc(Cl)c(Cl)c2)cc1OC | 12%[15.4 µM] | -1 | -7 | 81* | -20% | 1%
COc1ccc(-n2ncc3c2CC(C)(C)CC3NC(=O)c2c(C)cc(=O)oc2C)cc1 (stereo not given) | ? | 1 | 6 | 0 | -10% | -1%
CC(C)(C)c1ccc(-c2nc(SCC(=O)Nc3ccccc3F)n3[nH]c(=O)cc3n2)cc1 | · | · | -64* | · | · | 2%
Cc1cc(C)cc(OCCSc2nc3ccc(NC(=O)COc4ccccc4)cc3s2)c1 | · | · | · | · | · | 1%
CCOc1ccc(-c2cc(OC(=O)c3ccccc3)c3c(C)oc(C)c3c(=O)c2)cc1 | · | · | -11 | · | · | 6%
COc1ccc(-n2nc(C)c3c(=O)c4c([nH]c32)CCCC4)cc1 | 19% | ? | 2 | 11 | -14% | 2%
COC(=O)c1ccc2c(=O)n(CCCCCC(=O)N3CCN(c4ccccc4)CC3)c(=O)[nH]c2c1 | 1% | -1 | -6 | 13 | 8.9µM* | 0%
CN(C)c1ccc(C(C#N)c2ccccc2)nn1 (stereo not given) | 4% | -6 | -69* | 2 | -3% | -3%
Cc1ccc(N(CCC#N)C(=O)CSc2nc3ccccc3c(=O)[nH]2)cc1 | -7% | 6 | -3 | 1 | 50µM* | 4%
O=C1CN(C(=O)COc2ncnc3ccccc23)c2ccccc2N1 | ? | 1 | 5 | -1 | -1% | 3%
COc1ccc(N2C(=O)C3CCCN3C2c2ccc(C)o2)cc1 (stereo not given) | -6% | 6 | · | -1 | 50µM* | 3%
NS(=O)(=O)c1ccc(CCn2c(=S)[nH]c3ccccc3c2=O)cc1 | -23%[15.4 µM] | 0 | -64* | 5 | 0% | 0%
Nc1cccc(N2C(=O)c3cccc4c(N)ccc(c34)C2=O)c1 | 55% | -6 | -4 | 26 | -8% | -2%
CCOC(=O)C(Cc1ccccc1)NC(=O)CCc1nnc2ccc(N3CCOCC3)nn12 (stereo not given) | 20µM* | -16 | 29 | -2 | 5% | 27%
CCOC(=O)CSc1nc(=O)n2ccc(C)cc2n1 | ? | -6 | -72* | 1 | -5% | 16%
O=C(c1ccccc1)c1ccc(N2CCN(C(=O)c3cccc(F)c3F)CC2)c(F)c1 | ? | 0 | -11 | 14 | 40µM* | -2%
CN(Cc1cn(C)nc1-c1ccc(Oc2ccccc2)cc1)Cc1cnc2ccccn12 | ? | 2 | 8 | 2 | 40µM* | -1%
CCN(C(=O)c1cn(-c2ccc(OC)cc2)c(=O)c2ccccc12)c1cccc(Cl)c1 | · | · | 1 | · | · | 0%
SMILES | gsp agonist | TRPV1 PAM | RXFP1 antagonist | TRPV1 ag | gsp antag | RXFP1 ag
CCOc1cccc(C2/C(=C(/O)c3ccc4c(c3)CC(C)O4)C(=O)C(=O)N2Cc2ccncc2)c1 (stereo not given) | 5µM* | 14 | 12 | -5 | -13% | ?
COc1ccc(NS(=O)(=O)c2ccc(C(=O)N3CCC(C)CC3)cc2)cc1 | ? | · | -13 | · | -8% | ·
Cc1nc2scc(C)n2c(=O)c1S(=O)(=O)N1CCN(c2ccccn2)CC1 | 43%[15.4 µM] | -4 | 18 | -11 | 18% | 25µM*
Cc1ccc(OCC(=O)Nc2ccc(N3CCN(C(=O)c4ccco4)CC3)cc2)cc1C | 1%[15.4 µM] | -13 | -35 | 11 | 45µM* | -3%
O=C(Nc1ccc(S(=O)(=O)N2CCOCC2)cc1)c1ccccc1Br | ? | -34 | 6 | 13 | -1% | 1%
O=C(/C=C/c1ccc(F)cc1)Nc1ccc2[nH]c(=O)[nH]c2c1 | -21% | 0 | -2 | 83* | -6% | 0%
ClC(Cl)(c1nnnn1-c1ccccc1)c1nnnn1-c1ccccc1 | -5% | 14 | -91* | 2 | ? | 1%
C[C@@H](NCCCc1cccc(C(F)(F)F)c1)c1cccc2ccccc12 | · | · | -68* | · | · | ·
CSc1cccc(NC(=O)c2cnn(-c3ccc(F)cc3)c2-n2cccc2)c1 | · | · | · | · | · | -1%
CC1(c2ccc(OCC#N)cc2)C=C(c2ccc(OCC#N)cc2)n2nc(C(F)(F)F)nc2N1 (stereo not given) | -25% | 7 | -3 | -4 | -21% | -1%
COC(=O)c1cc(C)nc2c1c(=O)nc(SCc1ccccc1F)n2C1CC1 | · | · | -1 | · | · | 1%
CCc1ccc(CNC(=O)c2ccc(NC(=O)N3CC(C)Sc4ccccc43)cc2)cc1 (stereo not given) | · | · | -15 | · | · | -1%
C[C@H](CO)N1C[C@H](C)[C@@H](CN(C)S(=O)(=O)c2cccs2)Oc2ccc(NC(=O)Cn3cnnn3)cc2C1=O | · | · | · | · | 5% | ·
CC(C)(C)c1ccc(C2/C(=C(\O)c3ccc4c(c3)OCCO4)C(=O)C(=O)N2CCCN2CCOCC2)cc1 (stereo not given) | ? | 18 | -6 | 1 | 17% | 29%
CCOc1cccc(-c2c(C(=O)N/N=C/c3sccc3C)nnn2-c2nonc2N)c1 | -1% | -18 | -2 | 2 | ? | 1%
CCNC(=S)Nc1ccc(OCC)cc1 | -12% | -1 | 7 | 0 | 9% | 0%
COc1ccc(CNC(=O)CCCc2ccccc2)cc1 | -17% | · | 5 | · | 13% | -1%
Cc1cc(CNC(=O)c2cc(COc3ccc(F)c(F)c3)on2)nn1C | -29% | -6 | -2 | 10 | -3% | -1%
Cc1nc(S/C(=C/c2ccc(-c3ccc(Cl)cc3)o2)C(=O)O)n[nH]1 | -3% | 9 | -12 | -1 | 0% | 1%
COc1ccc(-c2noc(CCC(=O)N3CCN(c4cccc(OC)c4)CC3)n2)cc1 | · | · | · | · | 45µM* | ·
Cc1cc2oc(C(=O)Nc3cccnc3)c(C)c2cc1C | 0% | 0 | · | 85* | 3% | 1%
O=C(N/N=C/c1cn(-c2cccs2)nc1-c1ccccc1)c1ccccc1O | -8% | 16 | -88* | -1 | 28µM* | 2%

Screens deposited in PubChem BioAssay by National Center for Advancing Translational Sciences (NCATS).
